Source: PubChem BioAssay (NCATS)
Inconclusive results are not listed. A number with no mark means an inactive call. Active and inactive are the calls of the source. Unless noted, calls come from the whole dose curve.

Assay: Cell Viability - BJ (AID 421);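 note: cells exposed to compound for 40 hours at 37 °C before readout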
Settings: BJ fibroblast viability, qHTS
In short: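 Quantitative HTS: ATP depletion in BJ cells after 40 hr compound exposure in complete culture medium, detected with CellTiter-Glo; AC50 from standard Hill fits.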
Potency is the fitted concentration of half-maximal effect.

Row | SMILES | Potency [µM]
1 | CCC1CO1 (stereo not given) | > 92
2 | FC(F)(F)c1cccc(Cl)c1 | > 92
3 | O=Nc1ccc(NO)cc1 | > 92
4 | CC(=O)Nc1ccc(C)cc1 | > 92
5 | C=Cc1ccccn1 | > 92
6 | CCNc1ccccc1 | > 92
7 | Cc1ccccc1Br | > 92
8 | O=C(O)CNC(=O)c1ccc([N+](=O)[O-])cc1 | > 92
9 | CCCCC/C=C/C=C/C=O | > 92
10 | C=C(C)C(=O)OCC(C)C | > 92
11 | C[C@@H]1CC2(OC[C@]3(C)O[C@H]23)O[C@H]2C[C@@]3(C)[C@@H]4CC[C@H]5C(C)(C)C(O[C@@H]6OC[C@@H](O)[C@H](O)[C@H]6O)CC[C@@]56C[C@@]46CC[C@]3(C)[C@@H]12 (stereo not given in full) | > 92
12 | c1ccc2n[nH]nc2c1 | > 92
13 | C/C=C1\CC2C=CC1C2 (stereo not given) | > 92
14 | CCC(O)C(C)(C)C (stereo not given) | > 92
15 | CCOC(=O)OCC | > 92
16 | CC(=O)OCc1ccco1 | > 92
17 | COc1ccccc1[N+](=O)[O-] | > 92
18 | CCCCC(CC)COCC1CO1 (stereo not given) | > 92
19 | Cc1c(N)cccc1[N+](=O)[O-] | > 92
20 | ClC/C=C/CCl | > 92

Row | SMILES | Potency [µM]
21 | N#CCc1ccccc1[N+](=O)[O-] | > 92
22 | Cc1cccc(C)c1[N+](=O)[O-] | > 92
23 | Cc1ccc2ccccc2c1[N+](=O)[O-] | > 92
24 | CCCOCC(C)O (stereo not given) | > 92
25 | CSc1ccc(C=O)cc1 | > 92
26 | CC(O)COC(C)(C)C (stereo not given) | > 92
27 | Fc1ccccc1 | > 92
28 | NC(=O)NC(N)=O | > 92
29 | C=CC(=O)NC(C)C | > 92
30 | CCOC(=O)C(C)C(C)=O (stereo not given) | > 92
31 | O=C(O)c1ccc(Cl)cc1Cl | > 92
32 | C=C(C)C1CC=C(C)C(OC(C)=O)C1 (stereo not given) | > 92
33 | O=C(O)c1ccccc1Cl | > 92
34 | CCOCCOCC | > 92
35 | CCCCCCCCN | > 92
36 | CC(C)=CCC/C(C)=C/C=O | > 92
37 | C/C=C(/C)C#N | > 92
38 | CC(C)(c1cc(Br)c(OCC(Br)CBr)c(Br)c1)c1cc(Br)c(OCC(Br)CBr)c(Br)c1 (stereo not given) | > 92
39 | Cc1cc(C(=O)O)ccc1[N+](=O)[O-] | > 92
40 | CN(C)CCCNCCCN | > 92

Assay: Cell Viability - Jurkat (AID 426;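 active = dose-dependent loss of cell ATP signal giving a full or clear fitted curve, ranked by lower potency value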;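 note: cells exposed to compound for 40 hours at 37 °C before ATP read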)
Settings: qHTS
In short: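 Cells of the human T-cell leukemia line Jurkat (E6-1) are seeded at 5000 per well, treated with compound across a concentration range for 40 hours at 37 °C, then lysed with CellTiter-Glo; luminescence reports ATP.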

Row | SMILES | Potency
41 | CCC1CO1 (stereo not given) | > 92 µM
42 | FC(F)(F)c1cccc(Cl)c1 | > 92 µM
43 | O=Nc1ccc(NO)cc1 | 51.1 µM (active)
44 | CC(=O)Nc1ccc(C)cc1 | > 92 µM
45 | C=Cc1ccccn1 | > 92 µM
46 | CCNc1ccccc1 | > 92 µM
47 | Cc1ccccc1Br | > 92 µM
48 | O=C(O)CNC(=O)c1ccc([N+](=O)[O-])cc1 | > 92 µM
49 | CCCCC/C=C/C=C/C=O | 29.6 µM (active)
50 | C=C(C)C(=O)OCC(C)C | > 92 µM
51 | C[C@@H]1CC2(OC[C@]3(C)O[C@H]23)O[C@H]2C[C@@]3(C)[C@@H]4CC[C@H]5C(C)(C)C(O[C@@H]6OC[C@@H](O)[C@H](O)[C@H]6O)CC[C@@]56C[C@@]46CC[C@]3(C)[C@@H]12 (stereo not given in full) | > 92 µM
52 | c1ccc2n[nH]nc2c1 | > 92 µM
53 | C/C=C1\CC2C=CC1C2 (stereo not given) | > 92 µM
54 | CCC(O)C(C)(C)C (stereo not given) | > 92 µM
55 | CCOC(=O)OCC | > 92 µM
56 | CC(=O)OCc1ccco1 | > 92 µM
57 | COc1ccccc1[N+](=O)[O-] | > 92 µM
58 | CCCCC(CC)COCC1CO1 (stereo not given) | > 92 µM
59 | Cc1c(N)cccc1[N+](=O)[O-] | > 92 µM
60 | ClC/C=C/CCl | > 92 µM

Row | SMILES | Potency
61 | N#CCc1ccccc1[N+](=O)[O-] | > 92 µM
62 | Cc1cccc(C)c1[N+](=O)[O-] | > 92 µM
63 | Cc1ccc2ccccc2c1[N+](=O)[O-] | > 92 µM
64 | CCCOCC(C)O (stereo not given) | > 92 µM
65 | CSc1ccc(C=O)cc1 | > 92 µM
66 | CC(O)COC(C)(C)C (stereo not given) | > 92 µM
67 | Fc1ccccc1 | > 92 µM
68 | NC(=O)NC(N)=O | > 92 µM
69 | C=CC(=O)NC(C)C | > 92 µM
70 | CCOC(=O)C(C)C(C)=O (stereo not given) | > 92 µM
71 | O=C(O)c1ccc(Cl)cc1Cl | > 92 µM
72 | C=C(C)C1CC=C(C)C(OC(C)=O)C1 (stereo not given) | > 92 µM
73 | O=C(O)c1ccccc1Cl | > 92 µM
74 | CCOCCOCC | > 92 µM
75 | CCCCCCCCN | > 92 µM
76 | CC(C)=CCC/C(C)=C/C=O | > 92 µM
77 | C/C=C(/C)C#N | > 92 µM
78 | CC(C)(c1cc(Br)c(OCC(Br)CBr)c(Br)c1)c1cc(Br)c(OCC(Br)CBr)c(Br)c1 (stereo not given) | 46.9 µM (active)
79 | Cc1cc(C(=O)O)ccc1[N+](=O)[O-] | > 92 µM
80 | CN(C)CCCNCCCN | > 92 µM
